Sampled rows, rich in hits. Any-hit rate of the full collection: about 2.6%.
TROY signal inh = inhibitors of TROY-dependent NF-kB signaling | Q293 LMP1-TROYcd NF-kB luciferase reporter, 4 h | inhibition, % at 10 µM | hit rate 0.98% among 360,000;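 active = compounds whose plate-normalised and pattern-corrected inhibition of the luciferase reporter signal at the single screening dose is 50% or more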
LGR2 antag = Drosophila LGR2 receptor signaling inhibition; AID 720647; hit rate 0.35% among 380,000; inhibition, % at 9.99 µM; HEK293 LGR2, CRE-luciferase, bursicon-stimulated, 4 h;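 active = drop in luminescence signal, shown as inhibition above about 50% in the replicate tests, limit read from the data, passing the limit was not always enough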;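 also: agonist challenge used bursicon conditioned medium at about half maximal strength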
EWS-Fli inh = inhibitors of EWS/Fli oncoprotein transcriptional activity; A673 NR0B1-luciferase reporter, viability-normalised; inhibition, % at 12.6 µM; AID 651661; hit rate 0.67% among 350,000;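 active = mean inhibition of at least 50% after viability correction, with every replicate also passing that limit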;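 also: firefly luciferase signal divided by Alamar Blue viability fluorescence both relative to DMSO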
LMP1 NFkB inh = Epstein-Barr LMP1 NF-kappaB reporter inhibition; hit rate 0.69% among 350,000; inhibition, % at 12.5 µM; AID 504558; LMP1-induced NF-kappaB luciferase reporter cells, luminescence; in the data active = inhibition above about 41%;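 also: 0% = neutral control wells and 100% = reference inhibitor control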
TWEAK-Fn14 inh = blocks TWEAK-Fn14 interaction in a reporter cell assay; hit rate 2% among 360,000; AID 1159606; inhibition, % at 10 µM; TWEAK-stimulated Fn14 reporter cells, luciferase luminescence, 8 h; in the data active = inhibition above about 50%
Numbers without * were called inactive; ? = inconclusive; . = no result given; ! = not active in a repeat.

SMILES	TROY signal inh	LGR2 antag	EWS-Fli inh	LMP1 NFkB inh	TWEAK-Fn14 inh
CCCCc1ccc(Nc2nc(CCC)cc(=O)[nH]2)cc1	6	.	.	4	5
CC(=O)N1N=C(c2ccc(NS(=O)(=O)c3ccccc3)cc2)CC1c1ccco1 (configuration not stated)	-29	17	54*	18	23
C[C@@H]1CN([C@H](C)CO)S(=O)(=O)c2ccc(-c3cncnc3)cc2O[C@@H]1CN(C)Cc1cccnc1	.	6	11	.	.
C[C@H](CO)N1C[C@H](C)[C@H](CN(C)C(=O)Nc2cccc(F)c2)Oc2ncc(C#CCN(C)C)cc2C1=O	.	5	5	.	.
N#Cc1c(SCC(=O)O)nc(N2CCCCC2)c2c1CCCC2	5	.	.	7	-4
CC(C)(C)c1ccc(OC(=O)Nc2ccc(O)c(C(=O)O)c2)cc1	13	-21	8	7	73*
Cc1cccc(S(=O)(=O)N2[C@@H]3CNC[C@H]2C3c2ccc(-c3ccncc3)cc2)c1 (some centres not stated)	.	-9	65*!	.	.
COC(=O)c1ccccc1NC(=S)N(Cc1ccc2c(c1)OCO2)Cc1cc2ccc(OC)cc2[nH]c1=O	23	-1	88*	-4	-6
C[C@@H]1CCCCO[C@H](CN(C)CC2CCCCC2)[C@H](C)CN([C@@H](C)CO)C(=O)c2cc(NC(=O)Nc3ccc(F)cc3)ccc2O1	.	16	58*	.	.
COCC(=O)N(C[C@@H]1N[C@@H](CO)[C@@H]1c1ccc(-c2cccnc2)cc1)C(C)C	.	5	-6	.	.
COc1ccccc1-c1cc(C(F)(F)F)nc(N2CCCC2)n1	10	.	.	-13	8
CN(C)CC(=O)N[C@@H]1CC[C@H](CC(=O)NCc2ccc(Cl)cc2)O[C@@H]1CO	.	-24	4	.	.
COc1ccc2c(c1)[nH]c1c(N3CCN(Cc4ccc5c(c4)OCO5)CC3)ncnc12	66*	.	.	22	100*
C[C@@H]1CN([C@H](C)CO)S(=O)(=O)c2ccc(-c3ccccc3)cc2O[C@@H]1CN(C)Cc1ccccc1C(=O)O	.	-5	-13	.	.
C/C=C/c1ccc([C@H]2[C@@H](CO)N(C(=O)C3CCC3)[C@@H]2CN(CC)C(=O)CC)cc1	.	2	.	.	.
C[C@H]1CN([C@@H](C)CO)C(=O)Cc2cc(NS(=O)(=O)c3ccc(Cl)cc3)ccc2O[C@@H]1CN(C)Cc1ccc(Oc2ccccc2)cc1	.	16	60*	.	.
Cc1cc2n(n1)SC(Nc1cccc3ccccc13)N2 (configuration not stated)	20	.	.	-13	19
O=C(NOCc1ccccc1)c1ccc(Cl)cc1Cl	42	82*	50	46*	82*
COc1cccc(OC)c1OC(=O)C1CC(=O)N(c2ccc3c(c2)OCCO3)C1 (configuration not stated)	16	-15	17	1	68*
Cc1ccc(C2CC(=O)c3cnc(N4CCN(c5ccccc5)CC4)nc3C2)cc1 (configuration not stated)	47	-7	.	17	58*
COCC(=O)N1[C@H](CO)[C@H]2c3ccccc3N(C(=O)c3ccccc3F)C[C@H]21	.	0	3	.	.
O=C1N(c2ccccc2)C[C@@H]2C[C@@H](c3cc4ccccc4o3)N3CCC[C@@]123	48	90*	39	90*	84*
Cc1ccc(/C=C2\SC(=S)N(CCCC(=O)NC3CCCC3)C2=O)cc1	-13	-5	.	55*	44
CN(C)c1ccc(/C=C/C(=O)c2ccc(O)cc2)cc1	-37	-69	-54	-12	-16
Cc1oc(-c2ccc(Cl)cc2)nc1CN1CCCC(C(=O)NC2CC2)C1 (configuration not stated)	1	15	.	14	-1
SMILES	TROY signal inh	LGR2 antag	EWS-Fli inh	LMP1 NFkB inh	TWEAK-Fn14 inh
COc1ccc(NC(=S)Nc2cccc(Cl)c2)cc1OC	-22	-2	-12	1	-19
CCCNC(=O)N1[C@H](CO)[C@H](c2ccccc2)[C@H]1CNC(=O)C1CCCC1	.	8	.	.	.
CNC[C@H]1Oc2cc(C#Cc3cccnc3)ccc2S(=O)(=O)N([C@@H](C)CO)C[C@@H]1C	.	-9	-5	.	.
CC1Cc2cc(-c3csc(NC(=O)Cc4ccccc4)n3)ccc2N1S(C)(=O)=O (configuration not stated)	60*	32	-28	7	92*
C[C@@H]1CN([C@H](C)CO)C(=O)Cc2cc(NC(=O)Nc3cccc4ccccc34)ccc2O[C@H]1CN(C)C(=O)Nc1ccccc1	.	-10	-3	.	.
COc1ccc(N(C(=O)CCl)C(C(=O)NCCc2ccccc2)c2cccs2)cc1Cl (configuration not stated)	-15	22	68*	7	52*
O=C(Cn1cnnn1)OCC(=O)c1ccc(Cl)s1	71*	.	.	-7	-6
CCCn1c(SCC(=O)Nc2cccc(S(=O)(=O)NC3=NCCCCC3)c2)nc2ccccc2c1=O	57*	7	22	8	78*
Cc1noc(C)c1S(=O)(=O)Nc1ccc2c(c1)C(=O)N([C@H](C)CO)C[C@H](C)[C@@H](CN(C)C(=O)c1ccncc1)OCCCC[C@H](C)O2	.	5	-8	.	.
Cc1ccc(C(=O)NCCc2cccs2)cc1	69*	75*	64*	64*	85*
COc1ccc(OC)c(-c2nnc3n2N=C(c2ccc(OC(F)F)c(OCC4CC4)c2)CS3)c1	34	6	?	22	4
Cc1cccc(C(O)C(O)c2cccc(C)n2)n1 (configuration not stated)	16	-7	8	-10	0
CC(=O)N1[C@H](CO)[C@H]2c3ccccc3N(S(=O)(=O)c3ccccc3)C[C@H]21	.	-9	-2	.	.
C=C1C(=O)C23CCC4C(C)(C(=O)OC)CCCC4(C)C2CCC1(O)C3 (configuration not stated)	88*	.	56*	62*	98*
O=C(/C=C/c1ccncc1)c1ccc2c(c1)OCCO2	29	89*	4	9	-5
C[C@@H]1CN([C@@H](C)CO)C(=O)CCCn2nncc2CO[C@@H]1CN(C)Cc1ccc2cccnc2c1	.	4	-2	.	.
O=S(=O)(c1ccc2c(c1)C(=NO)c1cc(S(=O)(=O)N3CCCCC3)ccc1-2)N1CCCCC1	-22	.	.	85*	13
COc1ccc(C#Cc2ccc3c(c2)[C@H]2[C@H](CCN2C(=O)C2CCOCC2)[C@H](CO)N3)cc1	.	16	-2	.	.
Cc1noc(C)c1S(=O)(=O)Nc1ccc2c(c1)C(=O)N([C@H](C)CO)C[C@H](C)[C@@H](CN(C)C(=O)Nc1cccc3ccccc13)OCCCC[C@H](C)O2	.	0	-10	.	.
COc1cccc(Nc2nc(N)c([N+](=O)[O-])c(NCc3ccccc3)n2)c1	-5	-8	-8	0	51*
CCCCC(=O)NC(c1ccccc1OC)c1ccc2cccnc2c1O (configuration not stated)	-10	20	40	66*	-3
CCN1C(=O)N(CC)c2cccc3cccc1c23	33	-6	4	9	92*
COc1ccc(OC(=O)N2C/C(=C/c3ccccc3)C(=O)/C(=C\c3ccccc3)C2)cc1	17	?	48	-24	90*
Cc1ccnc(NC(=O)Nc2cccc(F)c2)c1	-19	.	.	-9	66*
COc1ccc(C(=O)N/C(=C\c2ccc3c(c2)OCO3)C(=O)N2CCOCC2)cc1	-6	14	-4	49*	-14
CCOc1cc(/C=N/NC(=O)c2nn(C)cc2Br)ccc1OCc1ccccc1Cl	30	8	.	9	57*
O=c1cc(C(F)(F)F)[nH]c2ccc(OC(F)(F)F)cc12	48	.	7	.	-4

Screening data: PubChem BioAssay, several laboratories
